Compound activity deposited in PubChem by Sanford-Burnham Center for Chemical Genomics.
Sampled rows, rich in hits. Any-hit rate of the full collection: about 3.2%.
CRFBP-R2 block = blocks CRF-induced signaling of the CRF-BP/CRF-R2 complex. HEK293 CRF-R2/CRF-BP, CRF-induced calcium fluorescence. inhibition, % at 11.8 µM. 0.59% of 350,000 active;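 active = inhibition of the ligand-induced calcium signal above about 50% at the single tested concentration, limit read from the data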
PfGluPho inh = PfG6PD (Plasmodium falciparum) enzyme inhibition; inhibition, % at 20 µM; 0.78% of 350,000 active; AID 504690; PfGluPho enzyme, NADPH resazurin-diaphorase fluorescence;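 active = inhibition reaching at least a set limit at 20 µM in the primary screen, cut at about 59% in these data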;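 note: 0% = DMSO wells with substrate and 100% = DMSO wells lacking glucose-6-phosphate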
FAS-TE inh = inhibitors of human fatty acid synthase thioesterase domain. P49327. recombinant FAS-TE, OMFH fluorogenic substrate, fluorescence endpoint. inhibition, % at 15 µM. 0.67% of 360,000 active. AID 602261;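 active = compounds whose normalised, plate-corrected inhibition of enzyme fluorescence in the single-dose primary screen is 50% or more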;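 note: 0% = DMSO with enzyme and 100% = substrate without enzyme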
CRFR2-BP ag = CRF-BP/CRF-R2 complex agonism. activation, % at 13.2 µM. AID 588473. HEK293 CRF-R2/CRF-BP, calcium dye fluorescence (FLIPR); percent of saturating CRF peptide response. 0.46% of 350,000 active;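 active = activation of at least 50%, plus an integration ratio under a set limit after plate pattern correction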;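 note: plate controls were neutral control wells without compound for no effect and CRF at EC100 for full effect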
Cardio protect = modulators protecting cardiomyocytes from myocardial damage; AID 588492; protection from H2O2 cell death, % at 20 µM; H9c2 cardiomyocytes, H2O2 injury protection, ATPLite, 2 h; 0.63% of 360,000 active;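 active = compounds giving at least 50% protection of heart cells from peroxide-induced death in the single-dose screen, raw or plate-pattern-corrected value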;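 note: 0% = DMSO wells with peroxide and 100% = DMSO wells without peroxide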
aDG glyco up = alpha-DG glycosylation activation. Pro5-aDG cells, alpha-DG glycosylation AlphaScreen (IIH6); 0% Pro5, 100% B10-LARGE cell signal. activation, % at 10 µM. 0.22% of 360,000 active. AID 624168;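 active = activation of at least 8% versus controls, or a plate z-score of at least 8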;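 note: Pro5 are CHO cells carrying HIG-tagged alpha-DG that lacks glycosylation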
Numbers without * were called inactive; · = no result given.

SMILES	CRFBP-R2 block	PfGluPho inh	FAS-TE inh	CRFR2-BP ag	Cardio protect	aDG glyco up
CCOC(=O)/C(=C/C=C1\Sc2cc(C)c(C)cc2N1CC)C(C)=O	-92.6	30.9	-141.0	156.3*	-3.9	1.5
CCCn1c(C2CCCN2c2nc(-c3cccc(Br)c3)cs2)nc2ccccc21 (stereo unspecified)	6.7	9.8	23.7	-1.4	-1.0	0.1
O=C1OCc2cc(NS(=O)(=O)c3cccs3)ccc21	-6.9	-18.8	-2.5	-1.5	21.0	-0.2
C=C(C)[C@@H](O)COc1c2ccoc2cc2oc(=O)ccc12	5.8	14.9	0.9	-1.4	2.3	-0.2
CCCCNC(=O)CSc1nc2cc3c(cc2c(=O)n1Cc1ccco1)OCO3	-8.1	5.6	2.1	0.4	1.1	0.5
O=C(C[C@@H]1C/C=C\C[C@H](NC(=O)OCC2c3ccccc3-c3ccccc32)C(=O)OC[C@H]2CCCN2C1=O)NCCO	6.5	6.4	-1.9	0.1	-11.3	0.0
Cc1onc(-c2c(Cl)cccc2Cl)c1COC(=O)c1ccc(Cl)cc1	18.9	22.4	32.3	3.3	-4.7	2.1
O=C(NCCc1cccnc1)C1CCC(=O)N(Cc2ccc(Cl)cc2)C1 (stereo unspecified)	104.2*	-11.8	-7.8	0.8	-1.9	-0.2
O=C(N/N=C/c1cc(Br)ccc1O)c1ccccc1Cl	-11.9	4.2	32.4	0.2	56.3*	0.5
COC(=O)N/N=C/c1cc(Br)ccc1O	20.6	-28.4	-1.6	-2.9	0.0	0.4
COC(=O)c1ccc(NC(=O)CNc2ccccc2)cc1	-6.0	4.7	-4.7	-0.3	-0.9	0.1
Cc1cnc(NC(=O)CSc2nc3ccccc3c(=O)[nH]2)s1	0.3	9.1	-3.3	-0.7	58.6*	0.3
CCCCCCn1c(=O)[nH]c2nc3cc(N)c(C)cc3nc2c1=O	-227.9	20.5	-144.7	324.9*	21.1	-0.6
O=[N+]([O-])c1ccc2c(c1)N([O-])C1(CCCCC1)[N+]2=O	-4.1	59.5*	·	-1.0	·	·
CCOc1ccc(S(=O)(=O)N2CCCC(C(=O)NCc3ccncc3)C2)cc1 (stereo unspecified)	9.4	-11.0	-1.5	0.9	-5.9	0.3
COCCn1c(=N)c(C(=O)NCc2ccco2)cc2c(=O)n3cc(C)ccc3nc21	83.6*	16.9	-8.4	10.7	-3.6	0.4
COc1ccc(Br)cc1C=NNS(=O)(=O)c1ccc(C)cc1	7.9	10.1	6.3	-0.9	-5.4	0.2
COc1cc(/C=N/NC(=O)c2ccccc2O)ccc1OCC(=O)Nc1ccccc1	12.9	-4.1	0.7	-0.6	77.8*	-0.1
CCC(CC)C(=O)NCCCN1CCOCC1	5.0	-2.0	-12.6	-0.3	2.9	-0.1
COc1ccc(C(=O)N(c2ccccc2)C2C=CS(=O)(=O)C2)cc1 (stereo unspecified)	52.1*	14.0	-4.5	-0.5	1.8	-0.1
COc1ccc(N(Cc2cc3cc(OC)ccc3[nH]c2=O)C(=O)c2cccnc2)cc1	-0.6	5.8	-6.1	-0.2	108.6*	-0.1
O=C1CCC(C(=O)Nc2ccccc2N2CCCC2)=NN1	-0.6	21.7	-7.1	1.5	-1.4	0.0
CCOc1ccc(CCN2C(=S)N([C@@H](Cc3ccc(O)cc3)CN3CCC[C@@H]3CN3C(=S)NC[C@@H]3CC(C)C)C[C@@H]2Cc2ccc(O)cc2)cc1	·	·	-91.8	·	-3.4	-0.6
Nc1c(C(=O)N2CCCCCC2)oc2ccccc12	112.5*	-1.9	-4.6	-0.4	-4.1	-0.2
COc1ccc(NC(=O)Cc2ccc(C)c(C)c2)cc1S(=O)(=O)N1CCCCC1	18.9	12.8	8.8	3.6	-11.1	0.2
SMILES	CRFBP-R2 block	PfGluPho inh	FAS-TE inh	CRFR2-BP ag	Cardio protect	aDG glyco up
O=C(Cc1ccccc1)NCC(=O)OC(c1ccccc1)c1ccccc1	81.8*	7.8	4.1	-1.1	4.3	0.2
C[C@H](CO)N1C[C@H](C)[C@@H](CN(C)C(=O)Nc2ccc3c(c2)OCO3)Oc2ccc(NC(=O)Nc3ccc4c(c3)OCO4)cc2C1=O	7.3	22.8	0.4	0.2	4.2	-0.5
CCCCCCCCN1C(=O)[C@H](CC(=O)NCCCOCCCC)C[C@@]2(C(=O)OC)CCCCC=C12	·	·	12.4	·	·	0.3
c1ccc(-c2cccc(-c3ccccn3)n2)nc1	22.2	-35.0	-3.2	-2.8	65.0*	1.4
O=S(=O)(NCC1(N2CCOCC2)CCCCC1)c1ccc(Cl)cc1C(F)(F)F	-48.5	5.9	18.6	55.9*	-4.9	0.2
O=C(CSc1nc2ccccc2o1)N/N=C/c1ccc(O)c(O)c1	-5.0	10.2	-8.9	2.6	66.9*	0.1
CC1CCc2c(C(=O)NCc3ccccn3)csc2C1 (stereo unspecified)	-2.4	-3.2	-9.3	-1.2	1.5	0.0
C[C@@H]1CN([C@H](C)CO)C(=O)c2cccc(NC(=O)Nc3ccc(F)cc3)c2O[C@H]1CN(C)C(=O)Nc1ccc(C(F)(F)F)cc1	-20.1	21.6	37.0	1.1	-6.7	-0.1
CCCCOCCCNC(=O)C[C@@H]1C[C@@]2(C(=O)OCC)CCCC=C2N(Cc2ccc3c(c2)OCO3)C1=O	·	·	-6.8	·	·	-0.1
COc1ccc2c(c1OC)C(=O)N1c3ccccc3COC21 (stereo unspecified)	66.7*	9.4	-0.5	-1.7	-17.6	0.0
O=C(Nc1cc(Cl)cc(Cl)c1)c1coc(=O)c(Br)c1	71.3*	-8.5	6.7	43.5	-3.9	-0.1
CC1C2=C(CC(C)(C)CC2=O)NC2=C1C(=O)CC(C)(C)C2	-85.1	9.9	-2.4	67.5*	9.3	-0.1
CCOC(=O)C(C(=O)Nc1ccc(C)cc1)C1CCCCC1 (stereo unspecified)	-28.0	-4.0	7.8	0.0	-7.5	-0.1
Cc1c(C=O)c2ccccn2c1C(=O)c1ccc(Cl)c([N+](=O)[O-])c1	3.2	1.2	11.6	-0.2	51.2*	0.6
COc1ccc(/C=C/C(=O)Nc2cccnc2Cl)cc1	2.2	-7.3	0.5	-2.7	-8.8	0.1
CC[C@@H]1Cc2[nH][nH]c(=O)c2[C@H](c2ccc(Cl)cc2)O1	·	·	-10.4	·	·	-0.2
CCNc1nc2nonc2nc1NCC	-4.8	4.9	-4.0	-0.6	4.3	-0.1
C=CCSc1nc2c(c(=O)[nH]1)C(c1ccccc1)C(C#N)=C(N)O2 (stereo unspecified)	-2.0	3.0	-5.7	-0.8	-3.1	0.1
CCCCCCCCNS(=O)(=O)CCNCc1ccc(OC)cc1	114.8*	14.8	4.7	-0.7	-16.5	0.0
CCC(=O)/C=C1/Sc2ccc(OC)cc2N1CC	-18.5	40.5	-6.1	0.3	-9.2	-0.2
O=C(CNC(=O)c1nc[nH]c1C(=O)N1CCc2ccccc2C1)OCc1ccccc1	1.6	-10.9	-3.1	-1.5	104.8*	-0.1
CCOC(=O)c1c(NC(=O)COC(=O)Cc2n[nH]c(=O)c3ccccc23)sc(C(=O)NC)c1C	9.4	-4.0	-4.9	0.5	106.0*	-0.2
O=C(c1ccc(F)cc1)C1CCN(C(=S)Nc2ccc(F)cc2)CC1	0.8	22.4	8.1	-0.4	-2.1	0.2
Nc1nc(-c2ccc([N+](=O)[O-])cc2)cc(=O)[nH]1	-14.8	17.6	7.7	4.3	17.8	0.2
COc1cccc(CNC(=O)C(=O)NCC2OCCCN2S(=O)(=O)c2cc(C)ccc2C)c1 (stereo unspecified)	-1.1	5.0	-2.0	-0.1	0.8	-0.1
COc1ccc(N=Cc2c(O)n(-c3cccc(C)n3)c(=O)c3ccccc23)c(OC)c1	-48.5	11.8	-42.4	72.5*	18.9	1.3
